Vaccinia mCherry – qHTS for Stage-Specific Inhibitors of Vaccinia Orthopoxvirus: mCherry Reporter Primary qHTS; 310,000 tested, 0.63% active; AID 720579, 2013; Potency, µM (highest dose often 36.5 µM), inactives show top-dose activity change, negative = inhibition, actives largely listed as inhibitors; Vaccinia virus mCherry reporter infection, fluorescence; calls by dose curve; tested in A549 cells; also: potency is read from the fitted curve at half-maximal effect; nearly all actives have a fitted effect of over 35% in size
FMDV antiviral – High Throughput Screening for Foot and Mouth Disease Virus Antivirals; Potency, µM (titrated, usually from 57.9 µM), without a hit: top-dose activity change, negative = inhibition, actives largely listed as inhibitors; 410,000 tested, 1.2% active; FMDV antiviral cell-based qHTS; calls by dose curve; tested in HEK293T cells; also: read-out not given here; potency is read from the fitted curve at half-maximal effect; nearly all actives have a fitted effect of over 45% in size
HCMV inh – qHTS Assay for inhibitors of the human cytomegalovirus (HCMV). HFF cells, HCMV-luciferase reporter, 72 h; hits give low values. activity change, negative = inhibition, % at 57.5 µM. 410,000 tested, 4.5% active. AID 1259415, 2018; in the data active = activity change below about -60%; inconclusive = no clear call, values can overlap the other calls; inactive = above about -39%
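Screen run at 2 compound doses on HFFs infected with reporter HCMV, MOI 1 PFU/cell. Luciferase activity from cell lysates at 72 h post infection gave inhibition relative to buffer-only and Salinomycin wells.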
Vaccinia Venus – qHTS for Stage-Specific Inhibitors of Vaccinia Orthopoxvirus: Venus Reporter Primary qHTS. AID 720580, 2013. Vaccinia virus Venus reporter expression, fluorescence. 330,000 tested, 0.46% active. Potency, µM (top dose mostly 36.5 µM), for inactives: top-dose activity change, negative = inhibition, actives largely listed as inhibitors; calls by dose curve; tested in A549 cells; also: potency is read from the fitted curve at half-maximal effect; nearly all actives have a fitted effect of over 30% in size
LASV entry inh – qHTS for Inhibitors of binding or entry into cells for Lassa Virus; 300,000 tested, 1.2% active; Potency, µM (highest dose often 37.9 µM), without a hit: top-dose activity change, negative = inhibition, hits mostly inhibitors; AID 540256, 2011; Lassa virus pseudotype entry inhibition, cell reporter; calls by dose curve; tested in HEK293 cells; also: potency is read from the fitted curve at half-maximal effect; nearly all actives have a fitted effect of over 50% in size
MARV entry inh – qHTS for inhibitors of binding or entry into cells for Marburg Virus. Potency, µM (series often up to 37.8 µM), without a hit: at the highest dose activity change, negative = inhibition, actives largely listed as inhibitors. Marburg virus pseudotyped entry inhibition, cell reporter. 300,000 tested, 1.8% active; calls by dose curve; tested in HEK293 cells; also: potency is read from the fitted curve at half-maximal effect
Numbers without * were called inactive; [ ] = remark or other dose. Only some compounds are listed: those with a hit (about 6.5% of all), similar ones and a draw of the others. % is scaled to controls: 0 for no effect and ±100 for the full control effect.

How did C=CCOc1ccccc1/C=N/NC(=O)c1ccc(Cl)cc1Cl do in these assays?
Vaccinia mCherry: -13.6%; FMDV antiviral: -1.9%; HCMV inh: 10.0; Vaccinia Venus: -1.5%; LASV entry inh: -0.6%; MARV entry inh: inconclusive

What do the screens show for `Cc1ccc(NC(=O)CCC(=O)N2Cc3ccccc3Oc3ncccc32)cc1`?
Vaccinia mCherry: -13.4%; FMDV antiviral: -15.1%; HCMV inh: 7.1; Vaccinia Venus: -5.6%; LASV entry inh: 7.8%[46.1 µM]

Results for COc1ccc(OC)c(S(=O)(=O)N2CCCc3ccccc32)c1 ?
FMDV antiviral: 8.4%; HCMV inh: -102.0*; Vaccinia Venus: -7.4%; LASV entry inh: 23.0%; MARV entry inh: inconclusive

What do the screens show for `COc1ccc(O)c(CNn2c(-c3ccc(Br)cc3)nc3ccccc3c2=O)c1`?
Vaccinia mCherry: -21.0%; FMDV antiviral: inconclusive; HCMV inh: -74.3*; Vaccinia Venus: -5.3%; LASV entry inh: -20.5%; MARV entry inh: -9.3%[46.1 µM]

How did O=S(=O)(c1ccccc1)N1CCN=C1SCc1c(F)cccc1Cl do in these assays?
Vaccinia mCherry: -10.4%; FMDV antiviral: -20.3%; HCMV inh: -80.0*; Vaccinia Venus: -13.9%; LASV entry inh: inconclusive; MARV entry inh: -26.4%

Results for CCOC(=O)c1cc(S(=O)(=O)Nc2ccccc2OCC)[nH]n1 ?
Vaccinia mCherry: -2.6%; FMDV antiviral: 21.0%; HCMV inh: 4.4; Vaccinia Venus: -13.3%; LASV entry inh: 3.2%[46.1 µM]

How did CCOC(=O)C1CCCCN1S(=O)(=O)c1csc(C(N)=O)c1 (stereo unspecified) do in these assays?
Vaccinia mCherry: -14.9%; FMDV antiviral: 2.6%; HCMV inh: -8.6; Vaccinia Venus: -5.5%; LASV entry inh: 10.2%[46.1 µM]

What do the screens show for `Nc1ccc(C2(c3ccc(N)cc3)c3ccccc3-c3ccccc32)cc1`?
Vaccinia mCherry: inconclusive; FMDV antiviral: inconclusive; HCMV inh: -91.3*; Vaccinia Venus: inconclusive; LASV entry inh: 7.3%; MARV entry inh: inconclusive

Results for O=C(c1ccc(S(=O)(=O)N2CCCCCC2)cc1)N1CCN(Cc2ccccc2)CC1 ?
FMDV antiviral: inconclusive; HCMV inh: -14.4

How did O/N=C/c1ccc2cccc(OCc3ccccc3)c2n1 do in these assays?
FMDV antiviral: -22.7%; HCMV inh: -30.9

What do the screens show for `CNC(=O)C[C@H](C(=O)O)c1ccc(OC(C)C)cc1`?
MARV entry inh: -6.9%

How did COc1cc(OC)cc(C(=O)Nc2ccc3c(c2)N(C2CCCC2)C(=O)c2ccccc2S3)c1 do in these assays?
Vaccinia mCherry: -18.1%; FMDV antiviral: -20.6%; HCMV inh: inconclusive; Vaccinia Venus: -8.8%; LASV entry inh: inconclusive

How did CC1=NC=CC2C1=Nc1ccccc12 (stereo unspecified) do in these assays?
MARV entry inh: -0.6%

How did O=C(CC1N=C2c3ccccc3N=C(SCC(=O)Nc3ccc(F)cc3)N2C1=O)NCc1cccs1 (stereo unspecified) do in these assays?
Vaccinia mCherry: -18.7%; FMDV antiviral: -20.8%; HCMV inh: 16.0; Vaccinia Venus: -5.8%; LASV entry inh: 25.6%[46.1 µM]

What do the screens show for `O=C(O)c1cccc(-n2c(/C=C/c3ccc([N+](=O)[O-])cc3)nc3ccccc3c2=O)c1`?
FMDV antiviral: -20.0%; HCMV inh: -62.2*

Results for O=C(O)c1cccc(C(=O)Nc2cccc(NC(=O)C3CCCO3)c2)c1 (stereo unspecified) ?
Vaccinia mCherry: inactive; FMDV antiviral: inconclusive; HCMV inh: 13.6; Vaccinia Venus: -14.7%; LASV entry inh: 10µM*; MARV entry inh: 11.2µM*

Results for C(=C\c1nc2ccccc2[nH]1)/c1ccccc1 ?
FMDV antiviral: 15.8µM*; HCMV inh: 9.7; LASV entry inh: inconclusive; MARV entry inh: inconclusive

How did c1ccc(-c2cc3c(Nc4cccnc4)nccc3[nH]2)cc1 do in these assays?
HCMV inh: 10.8

How did C[C@@H]1[C@H](c2ccccc2)OCCS(=O)(=O)N1Cc1cccc(Cl)c1 do in these assays?
Vaccinia mCherry: inactive; Vaccinia Venus: -11.1%

What do the screens show for `O=C(COc1ccccc1)NCc1nnc2c3ccccc3c(-c3ccccc3)nn12`?
Vaccinia mCherry: -9.3%; FMDV antiviral: -13.2%; HCMV inh: -63.0*; Vaccinia Venus: -12.7%

Results for O=[N+]([O-])c1ccc2c(c1)C=CC2 ?
Vaccinia mCherry: -12.9%; Vaccinia Venus: -10.0%

What do the screens show for `COc1ccc(NC(=O)c2cc(-c3ccccc3)nc3c2cnn3C(C)C)cc1`?
FMDV antiviral: 39.8µM*; HCMV inh: -33.6

How did CCOC(=O)c1ccc(NC(=S)N2CCN(C)CC2)cc1 do in these assays?
Vaccinia mCherry: -4.4%; FMDV antiviral: 27.5%; HCMV inh: -10.2; Vaccinia Venus: -11.0%; LASV entry inh: -21.7%; MARV entry inh: 18.0%

How did COc1ccc2c(C)c(CCC(=O)NCCc3ccccc3OC)c(=O)oc2c1 do in these assays?
Vaccinia mCherry: -2.5%; FMDV antiviral: -5.4%; HCMV inh: -6.2; Vaccinia Venus: -0.4%; LASV entry inh: -4.3%[46.1 µM]; MARV entry inh: -16.1%[46.1 µM]

Results for N#CC1=C(N)N2C(=C(C#N)C1c1ccc(Br)cc1)Nc1ccccc12 (stereo unspecified) ?
FMDV antiviral: inconclusive; HCMV inh: -100.2*; LASV entry inh: inconclusive; MARV entry inh: 9.2µM*

Results for NC(=S)N=Nc1c(O)n(Cc2ccc(Br)cc2)c2ccccc12 ?
Vaccinia mCherry: 1µM*; FMDV antiviral: 0.0%; HCMV inh: -27.3; Vaccinia Venus: 1µM*; LASV entry inh: inconclusive; MARV entry inh: inconclusive

Results for Cc1ccc(C(C)C)c(OCC(=O)Nc2c(C(=O)c3ccccc3)oc3ccccc23)c1 ?
Vaccinia mCherry: -1.5%; FMDV antiviral: -0.6%; HCMV inh: 5.0; Vaccinia Venus: -1.9%; LASV entry inh: 9.7%[46.1 µM]; MARV entry inh: 3.4%[46.1 µM]

Results for CCN(C(=O)CSc1ncccc1C(=O)Oc1cccc([N+](=O)[O-])c1)c1cccc(C)c1 ?
Vaccinia mCherry: -14.4%; FMDV antiviral: 25.1µM*; HCMV inh: 32.2; Vaccinia Venus: -6.5%; LASV entry inh: 8.6%; MARV entry inh: 4.5%

Results for Cc1ccc(NC(=O)c2cnn3c2NC(c2ccccc2)=CC3c2ccccc2)cc1 (stereo unspecified) ?
Vaccinia mCherry: -21.3%; FMDV antiviral: -17.8%; HCMV inh: inconclusive; Vaccinia Venus: -10.1%; LASV entry inh: -15.1%[46.1 µM]
